# Assay results: PubChem BioAssay (Tox21)
# Results filed as inconclusive are left out. Where a call stands in place of a potency, no number is given. Values without a mark were called inactive. Calls of active or inactive are those of the source. Calls come from the whole dose curve; as a rule, active = well fitted cell-killing curve with a large enough effect in the repeat runs; inconclusive = weak or mixed curves; inactive = flat fitted curve, though single readings scatter.
# Assay: qHTS RealTime-Glo MT Cell Viability Assay in HepG2 cells - 8 hour (AID 1224873); note: nearly all actives have a fitted effect of over 55% in size
# Conditions: RealTime-Glo luminescence; series mostly up to 76.8 µM
# From the text: National Center for Advancing Translational Sciences [NCATS]
# NIH Chemical Genomics Center [NCGC]
# U.S. Environmental Protection Agency [EPA]
# National Institutes of Environmental Health Sciences [NIEHS]
# National Toxicology Program [NTP]
# U.S. Food and Drug Administration [FDA]
# Measure of cell viability is critical in the cell-base assay. Analysis of cell viability is necessary for the characterization of cell responses to cytotoxic drugs and environmental stress. A RealTime-Glo MT Cell Viability Assay to monitor cell viability in real time of continues cell culture during 40 hours of compound treatment was used to screen Tox21 10K library compounds in HepG2 cells. The RealTime-Glo MT Cell Viability Assay is a nonlytic, homogeneous, bioluminescent method to measure cell viability in real time using a simple, plate-based method. The assay involves adding NanoLuc luciferase and a cell-permeant prosubstrate to cells in culture. Viable cells reduce the proprietary prosubstrate to generate a substrate for NanoLuc luciferase. This substrate diffuses from cells into the surrounding culture medium, where it is rapidly used by the NanoLuc Enzyme to produce a luminescent signal. The signal correlates with the number of viable cells, making the assay well suited for cytotoxicity studies.
# Tox21 Assay Protocol Summary:
# The mixture of HepG2 cell suspension and reagents were dispensed at 600cells/6 ul/well in 1536-well tissue culture treated black solid bottom plates using a Multidrop dispenser. After the assay plates were incubated at a 37 C/5% CO2 incubator for 5 hours, 23 nL of compounds dissolved in DMSO, positive and negative controls was transferred to the assay plate by a pintool work station. The plates were incubated at 37 C for 40 hours. The luminescence intensity were measured at 0h, 8h, 16h, 24h, 32h and 40h time points using ViewLux plate reader during compound treatment.
# Potency is the fitted concentration of half-maximal effect.
SMILES,Potency,"viability change, negative = cytotoxic"
O=C1[C@H]2CCCC[C@H]2C(=O)N1CCCCN1CCN(c2nsc3ccccc23)CC1,inactive,–
Nc1ccccc1S(=O)(=O)c1ccccc1,inactive,–
COc1cc2nc(N3CCN(C(=O)C4COc5ccccc5O4)CC3)nc(N)c2cc1OC (stereo not given),inactive,–
C#Cc1cccc(Nc2ncnc3cc(OCCOC)c(OCCOC)cc23)c1,inactive,–
CCCn1cnc2c1c(=O)n(CCCCC(C)=O)c(=O)n2C,inactive,–
NS(=O)(=O)c1ccc(N2CCCCS2(=O)=O)cc1,inactive,–
CN(C)C(=O)NC1(c2ccccc2)CCN(CC[C@@]2(c3ccc(F)c(F)c3)CN(C(=O)c3ccccc3)CCO2)CC1,inactive,–
CCc1cc(C2=C(C(=O)O)N(c3ccccc3C(F)(F)F)S(=O)(=O)c3ccccc32)cc2c1OCO2,inactive,–
OCc1cc(C(O)CNCCCCCCOCCCCc2ccccc2)ccc1O (stereo not given),inactive,–
CCC(Cl)CCC(Cl)C(Cl)CC(Cl)C(Cl)C(Cl)CCl (stereo not given),inactive,–
c1ccc(CNCCNCc2ccccc2)cc1,inactive,–
Nc1ccc([N+](=O)[O-])c(C(F)(F)F)c1,inactive,–
C/C(=C(\CCOP(=O)(O)O)SC(=O)c1ccccc1)N(C=O)Cc1cnc(C)nc1N,–,2.94% [at 6.97 µM]
CCOc1ccc(N)c([N+](=O)[O-])c1,inactive,–
CC(=O)NO,inactive,–
CCCCC(CC)COC(=O)CCCCCCCCC(=O)OCC(CC)CCCC (stereo not given),inactive,–
CCOC(=O)C1=C[C@]2(CC)CCCN3CCc4c(n1c1ccccc41)[C@@H]32,inactive,–
CN1CCC(N(Cc2cccs2)c2ccccc2)CC1,inactive,–
C[C@@H]1C[C@H]2[C@@H]3CCC4=CC(=O)C=C[C@]4(C)[C@@]3(F)[C@@H](O)C[C@]2(C)[C@@]1(O)C(=O)COC(=O)c1ccncc1,inactive,–
CC(C)(C)Cl,inactive,–

SMILES,Potency,"viability change, negative = cytotoxic"
CCOc1ccc(O)cc1,inactive,–
Cc1ccc(C(=O)Oc2ccc(C(O)CNC(C)(C)C)cc2OC(=O)c2ccc(C)cc2)cc1 (stereo not given),21.3 µM (active),–
O=C(OCCCCCCOC(=O)c1ccccc1)c1ccccc1,inactive,–
Nc1cccc([N+](=O)[O-])c1,inactive,–
Cc1ccc(C(C)OC(=O)C2(C)CCC(C(=O)O)C2(C)C)cc1 (stereo not given),inactive,–
CN1CCN(C(c2ccccc2)c2ccccc2)CC1,inactive,–
CN1CCC(=C2c3ccccc3Sc3ccccc32)CC1,inactive,–
C#CCN(C)CCCOc1ccc(Cl)cc1Cl,inactive,–
CCC(C)O (stereo not given),inactive,–
CC(C)Nc1ccc(NC(C)C)c2c1C(=O)c1ccccc1C2=O,inactive,–
CCOC(=O)NCCOc1ccc(Oc2ccccc2)cc1,inactive,–
CCCCOC(=O)CCCCCCCC(=O)OCCCC,inactive,–
Cn1c(=O)cc(Oc2ccc(F)cc2F)c2cnc(NCC(C)(C)O)nc21,inactive,–
C=C1[C@H]2CC[C@@H]3[C@H]2C(C)(C)CCC[C@]13C,inactive,–
CCCCCCCC#N,inactive,–
CCCNCC(O)COc1ccccc1C(=O)CCc1ccccc1 (stereo not given),inactive,–
C=C(C)C(=O)OCC,inactive,–
CCCCCCCCCCCC(=O)OC[C@@H](O)[C@H]1OC[C@H](OCCO)[C@H]1OCCO,inactive,–
O=S(c1cc(Cl)cc(Cl)c1O)c1cc(Cl)cc(Cl)c1O,inactive,–
COc1ccc(C(=O)c2ccc(OC)cc2O)c(O)c1,inactive,–
